The list is not random: actives were taken first. Their share in the collection is about 19%.
DT40 TDP1 no CPT: qHTS for Inhibitors of human tyrosyl-DNA phosphodiesterase 1 (TDP1): qHTS in cells in absence of CPT; DT40 Tdp1-/- hTDP1 cells, no CPT, ATP luminescence, 48 h; Potency, µM (highest dose often 46.2 µM), for inactives: at the top dose activity change, negative = growth inhibition, most hits filed as inhibitors; actives 15% (n = 420,000); AID 686978, 2013; further: nearly all actives have a fitted effect of over 55% in size
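Readout: luminescence from CellTiter-Glo after 30 min in the dark at RT. Cells: DT40 Tdp1-/- with stable hTDP1, 400/well. Exposure: compounds alone, ≥48 hr, 37 °C.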
HT1080 IDH1KD tx: qHTS for induction of synthetic lethality in tumor cells producing 2HG: qHTS for the HT-1080-IDH1KD cell line; Potency, µM (series often up to 46.1 µM), for inactives: at the highest dose activity, negative = toxicity, most hits filed as cytotoxic; HT-1080 IDH1 knockdown viability, ATP luminescence, 48 h; actives 2% (n = 360,000);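 further: 0% = DMSO wells and -100% = cell-free medium wells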
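HT-1080-IDH1KD cells (IDH1 knocked down), 750/well in RPMI with 5% FBS, treated with compound 48 h at 37 degrees C. Viability by CellTiter-Glo luminescence, normalised to DMSO and no-cell wells; concentration-response curves classed.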
HT1080NT lethal: qHTS for induction of synthetic lethality in tumor cells producing 2HG: qHTS for the HT-1080-NT fibrosarcoma cell line; HT-1080-NT fibrosarcoma viability, CellTiter-Glo ATP luminescence, 48 h; Potency, µM (highest dose often 46.1 µM), for inactives: at the top dose activity, negative = less viability, most hits filed as cytotoxic; actives 1.6% (n = 360,000); AID 686970, 2013;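 further: NT is the 2HG producing partner of a matched IDH1 knockdown line; 0% = DMSO-treated cells and -100% = media-only wells without cells; nearly all actives have a fitted effect of over 55% in size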
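HT-1080-NT; 750 cells/well; 5% FBS RPMI; 48 h compound, 37 degrees C; CellTiter-Glo luminescence; curve fitting and curve-class assignment.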
KB-3-1 tox: qHTS assay for MDR1-selective chemotherapeutics: Primary screen using the parental adenocarcinoma cell KB-3-1; KB-3-1 viability, CellTiter-Glo ATP luminescence, 72 h; Potency, µM (titrated, usually from 46.1 µM), most hits filed as cytotoxic; actives 1.4% (n = 400,000); further: nearly all actives have a fitted effect of over 60% in size
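Cells are dispensed, compounds pinned in, plates held at 37 °C for 72 h, then CellTiter-Glo is added and luminescence read after 10 minutes. Cell line: parental KB-3-1 in phenol-red-free DMEM, 10% FBS.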
DT40 TDP1 CPT: qHTS for Inhibitors of human tyrosyl-DNA phosphodiesterase 1 (TDP1): qHTS in cells in presence of CPT | actives 12% (n = 420,000) | chicken DT40 Tdp1-/-;hTDP1 cells + 20 nM CPT, ATP luminescence, 48 h | Potency, µM (titrated, usually from 46.2 µM), without a hit: at the top dose activity change, negative = growth inhibition, most hits filed as inhibitors; further: nearly all actives have a fitted effect of over 55% in size
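Chicken DT40 Tdp1-/- cells stably complemented with human TDP1 were seeded at 400 cells/well in medium containing 20 nM camptothecin, exposed to pin-transferred compounds, and grown at 37 °C for at least 48 hr. Viability was read as ATP luminescence.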
KB-V1 cytotox: qHTS assay for MDR1-selective chemotherapeutics: Primary screen using the drug-selected MDR subline cells KB-V1 | KB-V1 MDR cells viability, CellTiter-Glo, 72 h | Potency, µM (titrated, usually from 46.1 µM), actives largely listed as cytotoxic | actives 3.4% (n = 400,000) | AID 1347076, 2019; further: nearly all actives have a fitted effect of over 60% in size
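Cytotoxicity toward P-gp-expressing KB-V1 cells was determined as loss of CellTiter-Glo luminescence after 72 h at 37 degrees C. Compounds were tested in quantitative HTS format across a concentration range, with curves fitted to normalized data.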
* marks the source's active call; other numbers are inactive results; i = inactive; ? = inconclusive; · = no result shown; ! = repeats disagree; [ ] = remark or other dose. The call rests on the fitted dose curve; in most records, active means well fitted curve in the direction sought with a large enough effect; inconclusive means small, poorly fitted or top-dose-only effect, or another doubt; inactive means no such curve, though single readings can be large; an effect the other way counts as inactive or inconclusive. Unless noted, on the % scale 0 is the no-effect control and ±100 the full control effect; potency means the concentration at half of the fitted maximal effect.

SMILES	DT40 TDP1 no CPT	HT1080 IDH1KD tx	HT1080NT lethal	KB-3-1 tox	DT40 TDP1 CPT	KB-V1 cytotox
O=C(c1ccccc1Br)N(Cc1ccco1)Cc1ccco1	15µM*	·	·	·	13µM*	·
Cc1ccc(S(=O)(=O)c2nc(S(C)(=O)=O)sc2N(C)C)cc1	-9%	6%	17%	i	-9%	i
Cc1ccc(Nc2nc(N)nc(CN3CCCCCC3)n2)cc1	?	-1%	-1%	i	?	i
O=C1N/C(=C\c2ccc(N3CCOCC3)c(F)c2)C(=O)N1Cc1ccccc1	-10%	18µM*	?	i	0%	i
O=C(CCN1C(=O)/C(=C\c2cccc(Br)c2)SC1=S)NCCCN1CCOCC1	?	-16%	-12%	i	?	i
COc1ccc(C2c3c(oc4ccccc4c3=O)C(=O)N2c2nc(C)c(C)s2)cc1 (centres undefined)	3%	·	·	i	10%	i
CCOC(=O)c1c(C)[nH]c(C)c1S(=O)(=O)N(C)CC(=O)Nc1cccc(C(F)(F)F)c1	-17%	·	·	i	?	i
COc1ccc(N(Cc2ccccc2)C(=O)c2nc(SC)ncc2Cl)cc1	5.2µM*	·	·	?	10µM*	?
Cc1ccc(-c2noc(C3CCCN(C(=O)c4cccc(F)c4)C3)n2)cc1 (centres undefined)	29µM*	-8%	-11%	i	?	i
CCC(C)NC(=O)COc1ccc(OCc2ccccc2)cc1 (centres undefined)	26µM*	14%	9%	i	?	i
CCC1NC(C(=O)O)Cc2c1[nH]c1ccccc21 (centres undefined)	9.2µM*	1%	-13%	i	7.3µM*	i
COc1cc(C)c(CN2CCOc3ccc(C(O)c4cccnc4)cc3C2)cc1C (centres undefined)	18µM*	·	·	·	-5%[9.04 µM]	·
Cc1cc(O)c(-c2cc(O)c(C)cc2O)cc1O	3.3µM*	?	?	i	5.2µM*	i
CCNc1ncc2nc(C)c(=O)n(CCc3ccccc3)c2n1	?	·	·	·	7.3µM*	·
CCOc1ccc(Nc2cc(C)nc3nc(Cc4ccc(Cl)cc4)nn23)cc1	0%	·	·	i	?	i
COc1ccc(-c2csc(NCc3ccco3)n2)cc1C	?	-13%	-14%	i	-27%	i
O=C(NCc1cccs1)c1ccc2sc([C@H]3C[C@H](O)[C@@H](CO)O3)nc2c1	-23%	0%	22%	i	-15%	i
CCCCCCCCN1C(=O)[C@H](CC(=O)NCCC(C)C)C[C@@]2(C(=O)OCC)CCC=C12	21µM*	?	-1%	i	21µM*	?
COc1ccc(S(=O)(=O)CCC(=O)N2CCN(c3ccc(C(C)=O)cc3)CC2)cc1	15µM*	-9%	5%	i	?	i
CCc1nc2ccc(C(=O)Nc3ccc4c(c3)OCC(=O)N4)cn2c1N(CC)Cc1cccc(Br)c1	-78%	-11%	?	i	18µM*	i
COc1ccc2cc(C#CC3=CC(=O)C[C@H](c4ccc(F)cc4)C3)ccc2c1	?	?	?	i	?	i
Cn1c(SCc2ccc([N+](=O)[O-])cc2)nnc1-c1ccncc1	-5%	-14%	0%	i	-3%	i
COc1cccc2c3c(c(C)nc12)CC(CO)O3 (centres undefined)	-19%[9.04 µM]	·	·	·	?	·
CCN1CCN(c2ccc([N+](=O)[O-])c(Sc3nc4ccccc4[nH]3)c2)CC1	?	-7%	-10%	i	?	i
CCN(CC)CCN1c2ccccc2Sc2ccc3ccccc3c21	16µM*	?	?	i	-17%	i
SMILES	DT40 TDP1 no CPT	HT1080 IDH1KD tx	HT1080NT lethal	KB-3-1 tox	DT40 TDP1 CPT	KB-V1 cytotox
O=C(CSc1n[nH]c(-c2ccccn2)n1)Nc1ccccc1F	2.9µM*	-14%	0%	?	4.1µM*	?
CN(C)S(=O)(=O)c1ccc(N2CCCC2)c(C(=O)Nc2ccccc2Br)c1	?	-4%	4%	i	2%	i
CC1Sc2ccc(S(=O)(=O)CCC(=O)N3CCN(c4cccc(Cl)c4)CC3)cc2NC1=O (centres undefined)	7.3µM*	?	-29%	?	13µM*	i
Nn1c(SCC(=O)Nc2ccc3c(c2)OCCO3)nnc(CCC(=O)O)c1=O	?	8%	6%	i	21µM*	i
CCOC(=O)C1CCN(C(=O)CCNC(=O)c2ccccc2OC)CC1	-19%	2%	3%	i	-1%	i
O=C1CSC(c2cn(-c3ccccc3)nc2-c2ccccc2)N1Cc1ccco1 (centres undefined)	18µM*	?	?	?	?	?
COC(=O)c1cc(C)nc2c1c(=O)nc(SCc1cccc(C(F)(F)F)c1)n2C1CC1	3%	·	·	i	-5%	i
Cc1cccc(NC(=O)CCc2c(C)nn(-c3ccc(N4CCCCC4)nn3)c2C)c1	?	-7%	12%	i	?	i
C=CCN1C(=O)/C(=c2\sc3nc(=O)c(Cc4ccccc4)nn3c2=O)c2ccccc21	-9%	-2%	-1%	i	-6%	i
Cn1c(=O)c2c(nc(CN3CCN(c4ccc(F)cc4)CC3)n2Cc2ccccc2F)n(C)c1=O	8.2µM*	-1%	-8%	i	10µM*	?
O=C(Nc1nc2ccccc2s1)c1ccc([N+](=O)[O-])o1	8.2µM*	-14%	?	?	15µM*	?
COC(=O)c1scc(S(=O)(=O)C(C)C)c1N/N=C(\C#N)C(=O)c1ccc(Cl)cc1	23µM*	?	?	?	?	?
COc1ccc(N(CC(=O)NC2CCCC2)C(=O)Cn2nnc(-c3ccc(F)cc3)n2)cc1OC	-14%	0%	-4%	i	-16%	i

Bioassay records: PubChem, National Center for Advancing Translational Sciences (NCATS)
